Assay results from the supplement of paper PMC9262897, “Low-cost anti-mycobacterial drug discovery using engineered E. coli” (Nature Communications, 2022).
Where a name gives a salt, the structure may show the parent alone. ± gives the standard deviation of the averaged measurements.

Assays:
Experiment in all cases: growth (OD600 after 10 h); higher = more growth (less inhibition)
[1] = tested on: E. coli TESEC Alr+ wild-type control; settings: compound 0.1 mM; raw OD600 reference: median of DMSO wells 0.241, cell-free background 0.041
Method: (§1)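 TESEC Mtb Alr E. coli, or the Alr+ wild-type control, in 384-well plates with Prestwick library compounds at 0.1 mM and 1% DMSO, across arabinose induction levels of 1E3 to 1E7 nM. Growth is read as OD600 after 10 h at 37 °C in triplicate biological replicates.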

[2] = tested on: E. coli TESEC Mtb Alr; settings: compound 0.1 mM
Method: as §1

[3] = tested on: E. coli TESEC Mtb Asd; settings: compound 0.1 mM
Method: (§2)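 TESEC E. coli strains in which the native enzyme is deleted and replaced by arabinose-inducible Mtb Asd, DapB, CysH or TrpD, each grown in its selective medium. Strains were screened against the Prestwick library at 0.1 mM and 1% DMSO in 384-well format at low and high arabinose induction. Growth is read as OD600 after 10 h in triplicate.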

[4] = tested on: E. coli TESEC Mtb DapB; settings: compound 0.1 mM
Method: as §2

[5] = tested on: E. coli TESEC Mtb Alr; settings: compound 0.1 mM; remark: listed apart in the source
Method: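 TESEC Mtb Alr E. coli (ΔaraC ΔtolC ΔentC Δalr ΔdadX, arabinose-inducible Mtb Alr) or the Alr+ wild-type control strain, grown in defined M9-fructose medium without D-alanine in 96-well plates with Prestwick library compounds at 0.1 mM and 1% DMSO. Low Alr induction is 0.1 µM arabinose and high induction is 10 mM arabinose.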

[6] = arabinose 1000 nM, raw OD600 reference: median of DMSO wells 0.294, cell-free background 0.041
[7] = arabinose 10000 nM, raw OD600 reference: median of DMSO wells 0.264, cell-free background 0.041
[8] = arabinose 100000 nM, raw OD600 reference: median of DMSO wells 0.201, cell-free background 0.041
[9] = arabinose 1000000 nM, raw OD600 reference: median of DMSO wells 0.193, cell-free background 0.041
[10] = arabinose 10000000 nM, raw OD600 reference: median of DMSO wells 0.146, cell-free background 0.041
[11] = arabinose induction (level): High, raw OD600 reference: median of DMSO wells 0.331, cell-free background 0.041
[12] = arabinose induction (level): Low, raw OD600 reference: median of DMSO wells 0.417, cell-free background 0.041
[13] = arabinose induction (level): High, raw OD600 reference: median of DMSO wells […], cell-free background 0.041
[14] = arabinose induction (level): Low, raw OD600 reference: median of DMSO wells 0.227, cell-free background 0.041
[15] = arabinose 100 nM, raw OD600 reference: median of DMSO wells 0.413, cell-free background 0.052
[16] = arabinose 10000000 nM, raw OD600 reference: median of DMSO wells […], cell-free background 0.052

Structure (SMILES) | growth [1] | growth [2, 6] | growth [2, 7] | growth [2, 8] | growth [2, 9] | growth [2, 10] | growth [3, 11] | growth [3, 12] | growth [4, 13] | growth [4, 14] | growth [5, 15] | growth [5, 16]
CCCCCCNC(=O)n1cc(F)c(=O)[nH]c1=O [Carmofur] | 0.1489 ± 0.00094 | 0.215 ± 0.024 | 0.176 ± 0.017 | 0.108 ± 0.0064 | 0.0803 ± 0.0054 | 0.112 ± 0.0029 | 0.235 ± 0.029 | 0.359 ± 0.026 | 0.179 ± 0.01 | 0.201 ± 0.018 | 0.349 ± 0.056 | 0.134 ± 0.014
Cn1ccnc1S [Methimazole] | 0.257 ± 0.0088 | 0.32 ± 0.018 | 0.275 ± 0.0076 | 0.195 ± 0.011 | 0.191 ± 0.0034 | 0.16 ± 0.0067 | 0.484 ± 0.0095 | 0.417 ± 0.096 | 0.2 ± 0.0098 | 0.262 ± 0.04 | 0.405 ± 0.014 | 0.323 ± 0.009
CC(=O)OCC(=O)[C@@]1(O)[C@H](C)C[C@H]2[C@@H]3CCC4=CC(=O)C=C[C@]4(C)[C@@]3(F)[C@@H](O)C[C@@]21C [Dexamethasone acetate] | 0.167 ± 0.006 | 0.239 ± 0.041 | 0.226 ± 0.007 | 0.192 ± 0.017 | 0.119 ± 0.0023 | 0.1362 ± 0.00044 | 0.226 ± 0.034 | 0.356 ± 0.056 | 0.171 ± 0.017 | 0.233 ± 0.03 | 0.396 ± 0.011 | 0.234 ± 0.018
Cc1cccc(CN2CCN(C(c3ccccc3)c3ccc(Cl)cc3)CC2)c1 (centres undefined) [Meclozine dihydrochloride] | 0.278 ± 0.0073 | 0.279 ± 0.011 | 0.302 ± 0.006 | 0.174 ± 0.023 | 0.129 ± 0.0042 | 0.185 ± 0.0054 | 0.207 ± 0.024 | 0.242 ± 0.0061 | 0.209 ± 0.0042 | 0.247 ± 0.021 | 0.428 ± 0.031 | 0.143 ± 0.0093
CN(C)CCC=C1c2ccccc2C=Cc2ccccc21 [Cyclobenzaprine hydrochloride] | 0.1703 ± 0.0014 | 0.204 ± 0.016 | 0.247 ± 0.011 | 0.172 ± 0.011 | 0.0898 ± 0.0029 | 0.125 ± 0.0031 | 0.161 ± 0.0091 | 0.262 ± 0.022 | 0.175 ± 0.011 | 0.203 ± 0.027 | 0.401 ± 0.0064 | 0.231 ± 0.018
CCC1(c2ccccc2)C(=O)NCNC1=O [Primidone] | 0.243 ± 0.011 | 0.296 ± 0.0094 | 0.255 ± 0.0076 | 0.201 ± 0.012 | 0.18 ± 0.0097 | 0.144 ± 0.0039 | 0.448 ± 0.024 | 0.463 ± 0.043 | 0.208 ± 0.014 | 0.249 ± 0.013 | 0.408 ± 0.015 | 0.333 ± 0.0042
CCC(=O)O[C@]1(C(=O)CCl)[C@@H](C)C[C@H]2[C@@H]3CCC4=CC(=O)C=C[C@]4(C)[C@@]3(F)[C@@H](O)C[C@@]21C [Clobetasol propionate] | 0.148 ± 0.0028 | 0.19 ± 0.034 | 0.186 ± 0.011 | 0.161 ± 0.01 | 0.0968 ± 0.0071 | 0.156 ± 0.0017 | 0.264 ± 0.097 | 0.178 ± 0.017 | 0.145 ± 0.019 | 0.169 ± 0.021 | 0.407 ± 0.015 | 0.122 ± 0.05
CC(C)(C)c1ccc(C(O)CCCN2CCC(C(O)(c3ccccc3)c3ccccc3)CC2)cc1 (centres undefined) [Terfenadine] | 0.205 ± 0.0036 | 0.207 ± 0.14 | 0.296 ± 0.0092 | 0.181 ± 0.0044 | 0.136 ± 0.072 | 0.158 ± 0.0023 | 0.265 ± 0.054 | 0.421 ± 0.013 | 0.199 ± 0.013 | 0.239 ± 0.014 | 0.0737 ± 0.031 | 0.0518 ± 0.00085
Cc1cc(=O)n(-c2ccccc2)n1C [Antipyrine] | 0.252 ± 0.0043 | 0.294 ± 0.014 | 0.257 ± 0.0094 | 0.221 ± 0.013 | 0.176 ± 0.0026 | 0.1436 ± 0.0012 | 0.305 ± 0.04 | 0.371 ± 0.014 | 0.191 ± 0.0076 | 0.204 ± 0.0077 | 0.412 ± 0.0087 | 0.379 ± 0.026
CN(C)/N=N/c1[nH]cnc1C(N)=O [Dacarbazine] | 0.211 ± 0.0036 | 0.259 ± 0.0098 | 0.219 ± 0.012 | 0.197 ± 0.036 | 0.136 ± 0.0025 | 0.151 ± 0.0043 | 0.278 ± 0.036 | 0.362 ± 0.12 | 0.181 ± 0.012 | 0.213 ± 0.033 | 0.405 ± 0.013 | 0.296 ± 0.024
CN1CCN(C2=Nc3cc(Cl)ccc3Nc3ccccc32)CC1 [Clozapine] | 0.156 ± 0.008 | 0.206 ± 0.0044 | 0.242 ± 0.0072 | 0.178 ± 0.011 | 0.1 ± 0.0026 | 0.154 ± 0.0034 | 0.143 ± 0.018 | 0.293 ± 0.0055 | 0.17 ± 0.0049 | 0.205 ± 0.0082 | 0.41 ± 0.0084 | 0.32 ± 0.011
CCOc1nc2cccc(C(=O)O)c2n1Cc1ccc(-c2ccccc2-c2nnn[nH]2)cc1 [Candesartan] | 0.238 ± 0.0077 | 0.297 ± 0.0053 | 0.285 ± 0.0054 | 0.212 ± 0.023 | 0.222 ± 0.015 | 0.141 ± 0.0058 | 0.292 ± 0.03 | 0.265 ± 0.029 | 0.197 ± 0.0041 | 0.205 ± 0.024 | 0.415 ± 0.0062 | 0.355 ± 0.0055
CCCc1nc(C)c2c(=O)nc(-c3cc(S(=O)(=O)N4CCN(CC)CC4)ccc3OCC)[nH]n12 [Vardenafil] | 0.148 ± 0.0033 | 0.221 ± 0.0081 | 0.26 ± 0.011 | 0.18 ± 0.0021 | 0.107 ± 0.0037 | 0.126 ± 0.0068 | 0.189 ± 0.02 | 0.238 ± 0.052 | 0.151 ± 0.0082 | 0.173 ± 0.018 | 0.41 ± 0.0051 | 0.305 ± 0.014
CC(C)(S)C(N)C(=O)O (racemic) [D,L-Penicillamine] | 0.251 ± 0.0054 | 0.307 ± 0.016 | 0.2563 ± 0.0018 | 0.187 ± 0.021 | 0.187 ± 0.0061 | 0.146 ± 0.0078 | 0.307 ± 0.03 | 0.413 ± 0.018 | 0.18 ± 0.023 | 0.205 ± 0.024 | 0.403 ± 0.0076 | 0.35 ± 0.014
CN(C)CCN(Cc1ccc(Cl)cc1)c1ccccn1 [Chloropyramine hydrochloride] | 0.189 ± 0.0042 | 0.245 ± 0.0086 | 0.265 ± 0.0041 | 0.201 ± 0.0069 | 0.148 ± 0.0046 | 0.128 ± 0.006 | 0.171 ± 0.017 | 0.43 ± 0.013 | 0.185 ± 0.02 | 0.208 ± 0.016 | 0.399 ± 0.0085 | 0.314 ± 0.012
CCOC(=O)[C@H](CCc1ccccc1)N[C@@H](C)C(=O)N1[C@H](C(=O)O)C[C@@H]2CCC[C@@H]21 [Ramipril] | 0.22 ± 0.014 | 0.292 ± 0.004 | 0.288 ± 0.01 | 0.19 ± 0.011 | 0.217 ± 0.004 | 0.14 ± 0.0088 | 0.253 ± 0.065 | 0.365 ± 0.092 | 0.188 ± 0.013 | 0.229 ± 0.0092 | 0.42 ± 0.0058 | 0.295 ± 0.022
CNCCC(Oc1ccc(C(F)(F)F)cc1)c1ccccc1 (centres undefined) [Fluoxetine hydrochloride] | 0.129 ± 0.0027 | 0.0669 ± 0.0012 | 0.133 ± 0.0068 | 0.0693 ± 0.0015 | 0.0486 ± 0.00026 | 0.05543 ± 0.00047 | 0.0984 ± 0.0045 | 0.086 ± 0.016 | 0.142 ± 0.036 | 0.132 ± 0.0058 | 0.411 ± 0.011 | 0.0614 ± 0.0047
